PubChem BioAssay AID1159580 (chemical genetic matrix, 2015)
Where “and” joins values, the source holds several entries; their conditions need not be identical. Identical values can stand only once. In all, about 5,500 compounds went through this assay and about 2,000 (36%) were called active. Roughly 18% stayed inconclusive and do not appear here. Rule as the data show it: active = normalized growth mostly below about 0.91 (no sharp cut-off); inconclusive = no clear call, values can overlap the other calls; inactive = mostly above about 0.92. Some of the results follow.

Experiment: chemical genetic growth profiling, strain panel (AID 1159580);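 also: tested at 20 µM; growth read once vehicle control cultures reached saturation at 30 °C; 1 = growth at the plate median or of vehicle wells; lower values mean less growth of the strain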
Conditions: S. cerevisiae deletion strains, growth OD

Measured: normalized growth

COc1cc([C@@H]2c3cc4c(cc3[C@H](O)[C@H]3COC(=O)[C@H]23)OCO4)cc(OC)c1OC
inactive: locus YAL013W, strain DEP1, stronger effect = lower value 1.01 | locus YAL021C, strain ccr4, stronger effect = lower value 1 | locus YAL026C, strain drs2, stronger effect = lower value 1.03 | locus YAL030W, strain snc1, stronger effect = lower value 1.01 | locus YBL061C, strain skt5, stronger effect = lower value 1.01 | locus YBR009C, strain hhf1, stronger effect = lower value 1.04 | locus YBR021W, strain FUR4, stronger effect = lower value 1.01 | locus YBR023C, strain chs3, stronger effect = lower value 1.01 | locus YBR171W, strain sec66, stronger effect = lower value 1.01 | locus YBR229C, strain ROT2, stronger effect = lower value 1.01 | locus YBR231C, strain swc5, stronger effect = lower value 1.01 | locus YBR279W, strain paf1, stronger effect = lower value 1.02 | locus YCL011C, strain gbp2, stronger effect = lower value 1.01 | locus YCL016C, strain dcc1, stronger effect = lower value 0.996 | locus YCL029C, strain bik1, stronger effect = lower value 1.03 | locus YCL061C, strain MRC1, stronger effect = lower value 1.02 | locus YCL069W, strain vba3, stronger effect = lower value 1.01 | locus YCR088W, strain abp1, stronger effect = lower value 1.01 | locus YDL005C, strain med2, stronger effect = lower value 1.01 | locus YDL035C, strain GPR1, stronger effect = lower value 1.01 | locus YDL040C, strain nat1, stronger effect = lower value 1 | locus YDL074C, strain BRE1, stronger effect = lower value 1.05 | locus YDL101C, strain DUN1, stronger effect = lower value 1.02 | locus YDL134C, strain PPH21, stronger effect = lower value 1.02 | locus YDL185W, strain tfp1, stronger effect = lower value 1.01 | locus YDL192W, strain arf1, stronger effect = lower value 1.01 | locus YDR001C, strain nth1, stronger effect = lower value 1 | locus YDR069C, strain doa4, stronger effect = lower value 1 | locus YDR101C, strain arx1, stronger effect = lower value 1.01 | locus YDR137W, strain rgp1, stronger effect = lower value 1.03 | locus YDR150W, strain NUM1, stronger effect = lower value 1.01 | locus YDR159W, strain sac3, stronger effect = lower value 0.987 | locus YDR162C, strain NBP2, stronger effect = lower value 1.01 | locus YDR195W, strain ref2 0.971 | locus YDR297W, strain sur2, stronger effect = lower value 1.01 | locus YDR318W, strain mcm21, stronger effect = lower value 1.03 | locus YDR334W, strain swr1, stronger effect = lower value 1.02 | locus YDR335W, strain msn5, stronger effect = lower value 1.01 | locus YDR388W, stronger effect = lower value 1.01 | locus YDR392W, strain spt3, stronger effect = lower value 0.926 | locus YDR502C, strain sam2, stronger effect = lower value 1 | locus YEL003W, strain gim4, stronger effect = lower value 1.01 | locus YEL037C, strain rad23, stronger effect = lower value 1.02 | locus YEL061C, strain CIN8 (second series), stronger effect = lower value 1.01 | locus YEL061C, strain CIN8, stronger effect = lower value 1 | locus YER015W, strain faa2, stronger effect = lower value 1.02 | locus YER016W, strain bim1, stronger effect = lower value 1 | locus YER110C, stronger effect = lower value 1.01 | locus YER111C, strain swi4, stronger effect = lower value 1.01 | locus YER155C, strain BEM2 (second series), stronger effect = lower value 0.998 | locus YER155C, strain BEM2, stronger effect = lower value 1.01 | locus YER167W, strain BCK2, stronger effect = lower value 1.01 | locus YFR010W, strain ubp6, stronger effect = lower value 1.02 | locus YGL078C, strain dbp3, stronger effect = lower value 1 | locus YGL086W, strain mad1, stronger effect = lower value 1 | locus YGL167C, strain pmr1, stronger effect = lower value 1.01 | locus YGL173C, strain kem1, stronger effect = lower value 1.04 | locus YGL227W, strain vid30, stronger effect = lower value 1.01 | locus YGL240W, strain doc1, stronger effect = lower value 1 | locus YGL248W, strain PDE1, stronger effect = lower value 1.01 | locus YGL253W, strain hxk2, stronger effect = lower value 0.982 | locus YGR078C, strain PAC10, stronger effect = lower value 1.03 | locus YGR135W, strain pre9, stronger effect = lower value 1.01 | locus YGR229C, strain SMI1, stronger effect = lower value 1.03 | locus YGR252W, strain gcn5, stronger effect = lower value 0.988 | locus YHR013C, strain ard1, stronger effect = lower value 1 | locus YHR027C, strain rpn1, stronger effect = lower value 1.01 | locus YHR030C, strain SLT2, stronger effect = lower value 1.01 and 0.951 | locus YHR079C, strain IRE1 (second series), stronger effect = lower value 1.02 | locus YHR079C, strain IRE1, stronger effect = lower value 0.952 | locus YHR094C, strain hxt1, stronger effect = lower value 1.01 | locus YHR129C, strain ARP1, stronger effect = lower value 1.01 | locus YHR142W, strain chs7, stronger effect = lower value 0.992 | locus YHR200W, strain rpn10, stronger effect = lower value 1.01 | locus YIL066C, strain RNR3, stronger effect = lower value 1.02 | locus YIL073C, strain SPO22, stronger effect = lower value 1.02 | locus YIL125W, strain kgd1, stronger effect = lower value 1.01 | locus YIR030C, strain dcg1, stronger effect = lower value 1.01 | locus YJL092W, strain hpr5, stronger effect = lower value 1.02 | locus YJL095W, strain BCK1 (second series), stronger effect = lower value 1.01 | locus YJL095W, strain BCK1, stronger effect = lower value 1.04 and 0.961 | locus YJL115W, strain asf1, stronger effect = lower value 1.01 | locus YJL129C, strain trk1, stronger effect = lower value 1.02 | locus YJL134W, strain LCB3, stronger effect = lower value 1.01 | locus YJL154C, strain vps35, stronger effect = lower value 0.999 | locus YJL164C, strain tpk1, stronger effect = lower value 1.02 | locus YJL166W, strain qcr8, stronger effect = lower value 1 | locus YJL168C, strain set2, stronger effect = lower value 1.01 | locus YJL187C, strain SWE1 (second series), stronger effect = lower value 1.04 | locus YJL187C, strain SWE1, stronger effect = lower value 1.02 | locus YJR043C, strain POL32, stronger effect = lower value 1.04 | locus YJR066W, strain TOR1, stronger effect = lower value 0.927
